Compounds with a hit are over-represented: about 2.9% of the library has one in this group of screens.
PAFAH1B3 inh – PAFAH1B3 enzyme inhibitors, primary screen, biochemical, fluorescence polarization, human; 340,000 tested, 0.28% active; inhibition, % at 3.39 µM; AID 492972, 2010; recombinant PAFAH1B3, FP-rhodamine probe;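 active means inhibition above the screen-wide average of all tested compounds plus 3 SD, cut at about 25% in these data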;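 further: 0% = enzyme with DMSO only and 100% = wells lacking PAFAH1B3 protein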
ZTA DNA inh – counter-screen for EBNA-1 inhibitors: inhibitors of Epstein-Barr virus ZTA. P03206. ZTA-DNA binding, fluorescence polarization. inhibition, % at 11 µM. 320,000 tested, 0.15% active. AID 2234; in the data active means inhibition above about 33%
Target sequence (P03206 whole entry, looked up): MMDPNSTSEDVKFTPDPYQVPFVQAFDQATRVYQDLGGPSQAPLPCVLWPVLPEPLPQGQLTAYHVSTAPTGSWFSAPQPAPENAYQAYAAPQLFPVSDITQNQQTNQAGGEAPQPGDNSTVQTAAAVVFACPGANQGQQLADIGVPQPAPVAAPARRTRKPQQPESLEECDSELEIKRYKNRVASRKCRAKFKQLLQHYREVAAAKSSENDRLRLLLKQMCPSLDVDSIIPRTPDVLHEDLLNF
EBNA-1 inhibitor – EBNA-1 DNA-binding inhibitors, primary screen, biochemical, fluorescence polarization. inhibition, % at 14.8 µM. 300,000 tested, 0.34% active. AID 1950, 2009; in the data active means inhibition above about 28%
PAFAH1B2 inh – PAFAH1B2 enzyme inhibitors, primary screen, biochemical, fluorescence polarization, human; Platelet-activating factor acetylhydrolase IB subunit alpha2 (Homo sapiens), P68402; recombinant PAFAH1B2, FP-rhodamine activity probe; inhibition, % at 3.39 µM; 340,000 tested, 1.2% active;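 active means inhibition above the mean of all tested compounds plus 3 SD, cut at about 24% in these data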;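 further: 0% = enzyme with DMSO and 100% = wells lacking PAFAH1B2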
Target sequence (P68402 whole entry, looked up): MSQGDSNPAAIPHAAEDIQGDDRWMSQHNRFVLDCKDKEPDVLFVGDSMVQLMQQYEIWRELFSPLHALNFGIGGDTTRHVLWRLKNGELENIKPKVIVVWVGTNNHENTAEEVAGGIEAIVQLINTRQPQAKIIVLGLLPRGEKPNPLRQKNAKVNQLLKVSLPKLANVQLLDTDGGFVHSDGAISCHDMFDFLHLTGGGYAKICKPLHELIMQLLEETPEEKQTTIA
pPAFAH FP inh – pPAFAH enzyme inhibitors, primary screen, biochemical, fluorescence polarization, human | recombinant pPAFAH, FP-rhodamine probe fluorescence polarization | AID 463082, 2010 | inhibition, % at 3.39 µM | Platelet-activating factor acetylhydrolase (Homo sapiens), Q13093 | 330,000 tested, 1.5% active;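 active means inhibition above the mean inhibition across the screen plus 3 SD, cut at about 25% in these data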;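 further: inhibitors block binding of the rhodamine activity-based probe so polarization drops; 0% = enzyme with DMSO and 100% = wells lacking pPAFAH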
PAFAH2 FP inh – PAFAH2 enzyme inhibitors, primary screen, biochemical, fluorescence polarization, human. Platelet-activating factor acetylhydrolase 2, cytoplasmic (Homo sapiens), Q99487. recombinant PAFAH2, FP-rhodamine activity probe. inhibition, % at 3.39 µM. 340,000 tested, 0.99% active;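 active means inhibition above the mean over all tested compounds plus 3 SD, cut at about 30% in these data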;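 further: inhibitors block probe labeling of enzyme so polarization drops; 0% = enzyme with DMSO and 100% = wells lacking PAFAH2 protein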
* marks the source's active call; other numbers are inactive results; . = no result given.

SMILES	PAFAH1B3 inh	ZTA DNA inh	EBNA-1 inhibitor	PAFAH1B2 inh	pPAFAH FP inh	PAFAH2 FP inh
CC(C)N(C(=S)NCc1ccccc1)c1ccccc1	7.0	-3.3	-1.1	28.7*	-4.5	4.1
O=C(O)/C=C/C(=O)N(CC1CCCO1)C1CC(=O)N(c2c(Cl)cccc2Cl)C1=O (configuration not stated)	5.3	-16.4	-4.4	7.0	-6.6	-5.7
N#Cc1c(NCCN)nc(-c2ccccc2)c2c1CCCC2	1.7	-10.6	2.3	3.5	0.5	6.8
Cc1ccc(C(=O)OCC(=O)NC(C)C2CC3CCC2C3)cc1N (configuration not stated)	7.3	.	.	7.4	30.4*	83.8*
CCOC(=O)c1ccc(NC(=O)C2CCN(C(=O)c3ccc(OC)c(OC)c3)CC2)cc1	-2.9	-18.0	-9.9	3.5	29.1*	-0.6
CCOCCCNC(=S)Nc1ccc(S(N)(=O)=O)cc1	5.7	-2.2	1.3	-0.6	2.0	-1.0
COc1ccc(NC(=O)c2ccc3c(c2)C(=O)N(Cc2ccncc2)C3=O)cc1S(N)(=O)=O	4.1	.	.	3.0	1.9	-5.8
Cc1ccc(CNC(=O)COc2ccc(C(=O)c3ccc(F)cc3)cc2)cc1	0.2	-12.9	24.6	1.9	3.4	-4.5
O=[N+]([O-])c1cc(C2Nc3cccc4cccc(c34)N2)ccc1Cl	13.1	0.1	-14.5	37.1*	0.1	7.7
CCN(CC)c1ccc(/C=N/NC(=S)NCc2ccco2)cc1	2.0	4.1	-19.1	1.3	28.9*	-1.9
CN(Cc1nc(-c2cnccn2)no1)CC1(c2ccccc2)CC1(C)C (configuration not stated)	8.9	12.5	5.4	25.7*	5.3	-3.7
Cc1cc(C)nc(SCC(=O)c2ccc(O)c(O)c2)n1	16.6	-9.2	-0.8	5.4	4.6	13.4
O=C(Nc1ccc(S(=O)(=O)Nc2cnc3ccccc3n2)cc1)c1ccc(Cl)cc1Cl	.	-4.9	-0.9	.	1.1	.
O=C(CN1C(=O)c2ccccc2C1=O)OCC(=O)c1ccccc1	0.4	-6.6	-8.7	7.4	-4.4	-7.2
Cc1cccc(C)c1NC(=O)CN(C)C(=O)c1cccc(NS(=O)(=O)c2ccccc2)c1	-1.2	-3.0	1.1	1.9	29.9*	6.1
NCCNc1ccc(C(=O)N2c3ccccc3Sc3ccccc32)cc1[N+](=O)[O-]	1.1	13.1	0.8	4.0	13.6	2.4
Cc1cc(C(=O)OCC(=O)Nc2ccc(F)cc2F)c(C)o1	3.4	-1.7	2.8	9.0	3.6	44.9*
CCCCSCCCNC(=O)CCCN1C(=O)c2ccccc2Sc2ncccc21	9.1	19.3	2.9	-6.8	4.1	4.4
CCOCC(O)CSCc1ccc(Cl)cc1 (configuration not stated)	-1.1	-7.8	-0.9	25.6*	1.8	2.9
CCC(=O)Nc1ccc(S(=O)(=O)Nc2cccc(C)c2)cc1OC	9.8	-1.2	-11.6	1.7	30.2*	7.2
CCOC(=O)/C(C#N)=C/Nc1ccccc1NS(=O)(=O)c1ccc(C)c(C)c1	3.6	0.1	-11.8	2.6	1.1	0.7
COc1cc(C(=O)OCC(=O)NC(=O)NC2CCCCC2)cc(Cl)c1OC	1.4	0.0	-6.3	-0.5	2.1	-0.8
CC(C)(C)c1ccc2c(c1)OC(C(=O)N/N=C\c1ccncc1)CO2 (configuration not stated)	-6.2	-3.0	-16.9	10.1	2.0	1.0
COC(=O)c1sc(-c2ccc(C(C)(C)C)cc2)cc1NC(=O)c1ccccc1C(=O)O	-5.1	14.6	4.6	7.8	5.4	-16.6
CCn1c2ccccc2c2cc(NC(=O)C(C)C)ccc21	-0.6	-0.3	4.2	1.4	9.1	12.6
Cc1ccc(OC(=O)CCN2C(=O)c3ccccc3C2=O)cc1C	7.4	5.2	0.8	3.6	3.1	1.2
Cc1cc([N+](=O)[O-])nn1Cc1ccc(C(=O)N/N=C/c2ccc(O)cc2O)cc1	14.8	18.6	-12.1	4.7	28.6*	-13.1

Source: PubChem (The Scripps Research Institute Molecular Screening Center)
